Measured values: PubChem BioAssay (NCI)
About 83,000 compounds went through this panel and 20% of them were active in at least one assay; those are over-represented in the sample as a whole.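 48-hour exposure, single concentration, 96-well plates; percent growth endpoint where 0 means no net growth. Active: below 10.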 Calls of active or inactive are those of the source.

Experiments:
Assay in all cases: NCI-60 one-dose screen, 48 h (100 = growth as untreated, 0 = no growth, -100 = all killed)
Details in all cases: 10 µM
NCI-H23 lung = system: NCI-H23 lung
NCI-H226 lung = system: NCI-H226 lung
NCI-H322M lung = system: NCI-H322M lung
NCI-H460 lung = system: NCI-H460 lung
HOP-92 NSCLC = system: HOP-92 NSCLC
NCI-H522 lung = system: NCI-H522 lung
A549/ATCC NSCLC = system: A549/ATCC NSCLC
786-0 renal = system: 786-0 renal
COLO 205 colon = system: COLO 205 colon
HOP-62 NSCLC = system: HOP-62 NSCLC

Measured: growth

CC(C)CCOC(=O)c1ccccc1
inactive: NCI-H23 lung 106% | NCI-H226 lung 102% | NCI-H322M lung 95.6% | NCI-H460 lung 106% | HOP-92 NSCLC 101% | NCI-H522 lung 104% | A549/ATCC NSCLC 102% | 786-0 renal 99.8% | COLO 205 colon 105%

O=C(/C=C/C(=O)c1ccccc1)c1ccccc1
inactive: NCI-H23 lung 99% | NCI-H226 lung 107% | NCI-H322M lung 116% | HOP-62 NSCLC 109% | HOP-92 NSCLC 96.3% | NCI-H522 lung 74.8% | A549/ATCC NSCLC 105% | 786-0 renal 103% | COLO 205 colon 70.1%

O=c1cc(-c2ccccc2)[nH]c(=S)[nH]1
inactive: NCI-H23 lung 101% | NCI-H226 lung 103% | NCI-H322M lung 97.6% | HOP-62 NSCLC 108% | NCI-H460 lung 108% | A549/ATCC NSCLC 104% | 786-0 renal 97.5% | COLO 205 colon 119%

CC(=O)NCc1cc(C)c(C)cc1C
inactive: NCI-H23 lung 102% | NCI-H226 lung 93.4% | NCI-H322M lung 92% | HOP-62 NSCLC 106% | NCI-H460 lung 104% | 786-0 renal 97.8% | COLO 205 colon 94.2%

COc1ccc(/C=C/c2cccc[n+]2C)cc1
inactive: NCI-H23 lung 100% | NCI-H226 lung 101% | NCI-H322M lung 93.5% | HOP-62 NSCLC 77.5% | NCI-H460 lung 106% | 786-0 renal 94.3% | COLO 205 colon 42.1%

O=C(O)/C=C/C(=O)NCc1ccccc1
inactive: NCI-H23 lung 107% | NCI-H226 lung 98.4% | NCI-H322M lung 93.5% | HOP-62 NSCLC 101% | NCI-H460 lung 104% | 786-0 renal 98.9% | COLO 205 colon 106%

C/C(=C\c1ccc([N+](=O)[O-])cc1)C(=O)O
inactive: NCI-H23 lung 102% | NCI-H226 lung 98.3% | NCI-H322M lung 111% | NCI-H460 lung 102% | HOP-92 NSCLC 95.1% | NCI-H522 lung 87.1% | A549/ATCC NSCLC 91.7% | 786-0 renal 96.7%

CC1=CC(C)(C)NC(=S)N1c1ccc(S(=O)(=O)O)c2cccc(S(=O)(=O)O)c12
inactive: NCI-H23 lung 101% | NCI-H226 lung 100% | NCI-H322M lung 127% | HOP-62 NSCLC 99.5% | NCI-H460 lung 110% | A549/ATCC NSCLC 106% | 786-0 renal 112% | COLO 205 colon 102%

COc1ccccc1N=Nc1c(O)ccc2cc(S(=O)(=O)O)ccc12
inactive: NCI-H23 lung 86.8% | NCI-H226 lung 98.2% | NCI-H322M lung 99.1% | HOP-62 NSCLC 82.7% | HOP-92 NSCLC 84.7% | NCI-H522 lung 85.7% | A549/ATCC NSCLC 100% | 786-0 renal 107% | COLO 205 colon 104%

CCCCC(CC)COC(C)=O (stereo not given)
inactive: NCI-H23 lung 100% | NCI-H226 lung 105% | NCI-H322M lung 98% | NCI-H460 lung 106% | HOP-92 NSCLC 95.6% | NCI-H522 lung 105% | A549/ATCC NSCLC 105% | 786-0 renal 96% | COLO 205 colon 100%

Cc1ccc(C(=O)c2ccccc2)c(C)c1
inactive: NCI-H23 lung 99.6% | NCI-H226 lung 104% | NCI-H322M lung 105% | HOP-62 NSCLC 95% | NCI-H460 lung 110% | A549/ATCC NSCLC 110% | COLO 205 colon 109%

C[N+](C)=c1ccc2nc3c(cc(Nc4ccccc4)c4ccccc43)oc-2c1
inactive: NCI-H23 lung 31.6% | NCI-H226 lung 44.4% | HOP-62 NSCLC 67.6% | NCI-H460 lung 65% | HOP-92 NSCLC 79.5% | NCI-H522 lung 42.3% | A549/ATCC NSCLC 64.4% | 786-0 renal 72.8% | COLO 205 colon 22.6%

CCOC(=O)c1cc2cccc(OC)c2oc1=O
inactive: NCI-H23 lung 110% | NCI-H226 lung 106% | NCI-H322M lung 107% | NCI-H460 lung 110% | NCI-H522 lung 83.5% | 786-0 renal 95.5% | COLO 205 colon 123%

Cc1ccccc1N=C(c1ccccc1)C1C(=O)c2ccccc2C1=O
inactive: NCI-H23 lung 87.6% | NCI-H226 lung 90.4% | HOP-62 NSCLC 98.8% | NCI-H460 lung 101% | HOP-92 NSCLC 72.7% | NCI-H522 lung 59% | 786-0 renal 88.6% | COLO 205 colon 103%

CC1OC(Oc2c(-c3ccc(O)c(O)c3)oc3cc(O)cc(O)c3c2=O)C(O)C(O)C1O (stereo not given)
inactive: NCI-H23 lung 102% | NCI-H226 lung 96.1% | NCI-H322M lung 106% | NCI-H460 lung 105% | HOP-92 NSCLC 88.6% | NCI-H522 lung 102% | A549/ATCC NSCLC 102% | 786-0 renal 108% | COLO 205 colon 104%

CCc1nc(N)nc(N)c1-c1ccc(Cl)cc1
inactive: NCI-H23 lung 64.4% | NCI-H226 lung 65.7% | HOP-62 NSCLC 64.2% | NCI-H460 lung 21.2% | HOP-92 NSCLC 97.7% | A549/ATCC NSCLC 26.6% | 786-0 renal 35.9% | COLO 205 colon 76.5%

O=C(O)[C@@H]1[C@H]2C[C@H]3c4[nH]c5ccccc5c4CCN3C[C@@H]2CC[C@@H]1O
inactive: NCI-H23 lung 102% | NCI-H226 lung 103% | NCI-H322M lung 110% | NCI-H460 lung 121% | HOP-92 NSCLC 109% | NCI-H522 lung 18.2% | A549/ATCC NSCLC 101% | 786-0 renal 76% | COLO 205 colon 123%

c1ccc2c(c1)Sc1ccccc1S2
inactive: NCI-H23 lung 99% | NCI-H226 lung 95.9% | NCI-H322M lung 92.5% | NCI-H460 lung 101% | HOP-92 NSCLC 81.8% | NCI-H522 lung 98.6% | A549/ATCC NSCLC 94.2% | 786-0 renal 94.9% | COLO 205 colon 111%

O=C(O)c1ccnc(Br)c1
inactive: NCI-H23 lung 97.8% | NCI-H226 lung 92.6% | NCI-H322M lung 106% | NCI-H460 lung 104% | HOP-92 NSCLC 96.9% | NCI-H522 lung 105% | A549/ATCC NSCLC 102% | 786-0 renal 102% | COLO 205 colon 107%

Cc1cccc(CO)c1
inactive: NCI-H23 lung 94.5% | NCI-H226 lung 99% | NCI-H322M lung 102% | NCI-H460 lung 105% | HOP-92 NSCLC 102% | NCI-H522 lung 105% | A549/ATCC NSCLC 102% | 786-0 renal 104% | COLO 205 colon 105%

CCOC(=O)CCCC(=O)OCC
inactive: NCI-H23 lung 97.9% | NCI-H226 lung 104% | NCI-H322M lung 99.2% | NCI-H460 lung 105% | HOP-92 NSCLC 101% | NCI-H522 lung 105% | A549/ATCC NSCLC 101% | 786-0 renal 102% | COLO 205 colon 101%

C=CCOC(=O)C(=O)OCC=C
inactive: NCI-H23 lung 110% | NCI-H226 lung 99.7% | HOP-62 NSCLC 92.7% | NCI-H460 lung 112% | HOP-92 NSCLC 90% | NCI-H522 lung 96.6% | A549/ATCC NSCLC 109% | 786-0 renal 106% | COLO 205 colon 111%

COCCOCCCl
inactive: NCI-H23 lung 102% | NCI-H226 lung 101% | NCI-H322M lung 112% | NCI-H460 lung 104% | HOP-92 NSCLC 95% | A549/ATCC NSCLC 106% | 786-0 renal 105% | COLO 205 colon 107%

CC(=O)OC1CC2C(C)(C)OC3CC(=O)OCC32C2CCC3(C)C(=CCC3c3ccoc3)C12C (stereo not given)
active: HOP-92 NSCLC -13%
inactive: NCI-H23 lung 108% | NCI-H226 lung 98.7% | NCI-H322M lung 111% | NCI-H460 lung 108% | NCI-H522 lung 35.6% | A549/ATCC NSCLC 104% | 786-0 renal 103% | COLO 205 colon 76.1%
